N370S GC: N370S glucocerebrosidase modulation, Gaucher chaperone candidate; P04062; N370S GC spleen homogenate, 4MU-glucoside fluorescence; Potency, µM (series often up to 59.4 µM), without a hit: at the top dose activity change, negative = inhibition, usual class: inhibitors; 330,000 compounds, 0.092% hits;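 also: potency is read from the fitted curve at half-maximal effect; 0% = full enzyme activity and -100% = no enzyme basal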
GAA inhib: blocks human lysosomal alpha-glucosidase; P10253; purified human GAA, 4-MU-alpha-glucoside fluorescence; Potency, µM (highest dose often 76.9 µM), without a hit: at the highest dose activity change, negative = inhibition, most hits filed as inhibitors; 200,000 compounds, 0.005% hits; AID 1466;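 also: potency is read from the fitted curve at half-maximal effect; plate controls were uninhibited enzyme wells for no effect and no-enzyme background for full effect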
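Fluorogenic assay: 4 nM human alpha-glucosidase with 400 uM 4-methylumbelliferyl-alpha-D-pyranoside in 50 mM citrate/phosphate, 0.005% Tween-20, pH 5.0, 20 min at room temperature. Compounds tested up to 77 uM; AC50 from Hill fits.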
GAA glycogen: GAA glycogen-cleavage inhibition or activation; P10253; recombinant GAA, glycogen substrate, Amplex Red glucose oxidase fluorescence; Potency, µM (doses to about 76.4 µM), inactives show at the top dose activity change, negative = inhibition, most hits filed as inhibitors; 300,000 compounds, 0.38% hits; AID 2100;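 also: potency is read from the fitted curve at half-maximal effect; 0% = full enzyme reaction and -100% = no-enzyme basal signal; the screen sought inhibitors and activators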
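qHTS, 1536-well; enzyme 4 nM final; cpd up to 77 uM; substrate bovine liver glycogen 30 ug; 50 mM citrate/phosphate pH 5.0, 0.01% Tween-20; 37 C, 40 min; Amplex Red detection 45 min RT; Hill fit → AC50.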
aGlu spleen mod: lysosomal alpha-glucosidase (human) modulation; P10253; human spleen homogenate, 4-MU-alpha-glucoside fluorescence; Potency, µM (titrated, usually from 79.9 µM), for inactives: at the highest dose activity change, negative = inhibition, usual class: inhibitors; 240,000 compounds, 0.006% hits; AID 2112;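 also: potency is read from the fitted curve at half-maximal effect; 0% = enzyme with vehicle and -100% = no enzyme basal signal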
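Compounds were titrated against alpha-glucosidase in spleen homogenate at pH 5.0, with 1 mM 4-methylumbelliferyl substrate for 40 min at 37 C. Reactions were quenched with pH 10 NaOH/glycine and fluorescence measured.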
GLA inh pH 4.5: alpha-galactosidase A (human) inhibition, pH 4.5; purified enzyme, 4-MU-alpha-Gal fluorescence, pH 4.5; 230,000 tested, under 10 active; AID 1467; activity change, negative = inhibition, % at 105 µM;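 also: 0% = full activity with enzyme and -100% = basal without enzyme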
Target sequence (P06280 whole entry, looked up): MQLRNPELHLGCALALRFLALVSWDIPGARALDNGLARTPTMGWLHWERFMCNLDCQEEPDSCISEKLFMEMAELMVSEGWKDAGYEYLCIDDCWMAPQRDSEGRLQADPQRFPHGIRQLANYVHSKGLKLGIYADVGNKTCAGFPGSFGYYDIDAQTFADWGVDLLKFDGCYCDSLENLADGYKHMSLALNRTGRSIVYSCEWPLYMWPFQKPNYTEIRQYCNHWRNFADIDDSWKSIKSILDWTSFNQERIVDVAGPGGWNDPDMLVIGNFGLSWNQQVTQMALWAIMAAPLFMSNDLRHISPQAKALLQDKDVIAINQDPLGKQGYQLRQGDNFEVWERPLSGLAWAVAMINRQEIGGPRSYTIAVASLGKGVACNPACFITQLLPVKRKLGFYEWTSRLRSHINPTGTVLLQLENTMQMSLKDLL
GLA spleen mod: alpha-galactosidase A (human) modulation; P06280; human spleen homogenate, 4MU-alpha-Gal fluorescence, 40 min; Potency, µM (highest dose often 80 µM), for inactives: at the highest dose activity change, negative = inhibition, hits mostly inhibitors; 240,000 compounds, 0.008% hits; AID 2107;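 also: potency is read from the fitted curve at half-maximal effect; 0% = enzyme with vehicle and -100% = no enzyme basal signal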
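Human spleen homogenate (1 ug) was the enzyme source, with 4-methylumbelliferyl-alpha-D-galactopyranoside (1 mM final) in pH 5.0 citrate buffer with 0.01% Tween-20. Compounds were titrated; after 40 min at 37C, NaOH/glycine stop, 4-MU fluorescence read; AC50 from Hill fits.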
* hit, by the source's call; u = inconclusive; x = not tested or not shown; [ ] = dose if it differs, or a comment. Compounds with a hit are over-represented: about 0.41% of the library has one in this group of screens. Calls follow the shape of the dose curve; as a rule, active = well fitted curve in the direction sought with a large enough effect; inconclusive = small, poorly fitted or top-dose-only effect, or another doubt; inactive = no such curve, though single readings can be large; an effect the other way counts as inactive or inconclusive.

SMILES	N370S GC	GAA inhib	GAA glycogen	aGlu spleen mod	GLA inh pH 4.5	GLA spleen mod
CCOc1ccc(NC(=S)N(CCc2c(C)[nH]c3ccc(C)cc23)Cc2ccco2)cc1	13.2%	3.4%	35.5µM*	1.8%	10.1	6.7%
COC(=O)C1=C(C)N(Cc2ccccc2)C(=NCc2ccco2)N[C@H]1c1ccc(Br)cc1	-15.0%	x	-12.3%[76.3 µM]	x	x	x
COc1cccc(CN(C)c2nc(-c3cccs3)nc3ccccc23)c1	1.58µM*	-12.1%	10.2%	-2.7%	-2.3	-9.0%
Cc1cc(O)cc(C)c1Cl	-3.4%	x	x	-7.0%	2.4	-4.2%
CC(=O)n1cc(N(C(=O)CCl)c2ccc(Cl)cc2)c2ccccc21	15.8µM*	x	-8.6%	-0.2%	-8.0	6.2%
COc1cccc(NS(=O)(=O)c2ccc3[nH]cc(C(=O)N4CCCC4)c(=O)c3c2)c1	x	x	28.2µM*	x	x	x
O=C(CSc1cn(CCNC(=O)c2cccc(C(F)(F)F)c2)c2ccccc12)Nc1ccc2c(c1)OCCO2	x	x	35.5µM*	x	x	x
Cc1nnsc1C(=O)NNS(=O)(=O)c1cc(C(F)(F)F)cc(C(F)(F)F)c1	9.4%	4.1%	u	7.3%	-6.1	5.7%
CC(Sc1nc(NCc2ccccc2)nc(N(C)C)n1)C(=O)Nc1ccccc1 (stereo unspecified)	-4.6%	-3.8%	-0.7%	-6.9%	-5.3	-4.6%
COc1ccc(OC)c(Nc2nc(=O)c3cccnc3s2)c1	4.0%	u	28.2µM*	1.5%	8.8	0.9%
CCOC(=O)C1(Cc2ccccc2C(F)(F)F)CCN(C(C)CCn2cccn2)CC1 (stereo unspecified)	10.7%	u	4.47µM*	0.7%	0.2	2.7%
CC(C)(C)OC(=O)NS(=O)(=O)Nc1ccccc1Br	5.8%	x	x	4.6%	x	1.5%
Cc1c(NC(=O)OCCNC(=O)Nc2ccccc2)sc(=S)n1C	u	-10.9%	u	13.3%	-7.9	4.9%
Nc1cc(Cl)c([N+](=O)[O-])cc1O	2.5%	x	x	0.3%	x	3.6%
C/C(CC(=O)Nc1ccc(Cl)cc1Cl)=N\NC(=O)c1ccncc1	14.7%	x	-22.8%	2.1%	-11.0	0.4%
CSc1ccc2c(c1)[C@H](N1CCN(C)CC1)Cc1ccccc1S2	12.6µM*	x	x	6.0%	-9.3	8.1%
NC(=NCCCCCCN=C(N)/N=C(\N)Nc1ccc(Cl)cc1)/N=C(\N)Nc1ccc(Cl)cc1	6.31µM*	x	3.5%[76.3 µM]	2.7%	-3.0	-23.5%
Cc1cccc(Nc2c(-c3ccc(N4CCOCC4)cc3)nc3ncccn23)c1	9.1%	3.5%	35.5µM*	-3.5%	6.4	-1.3%
Cc1ccn2c(NC3CCCC3)c(-c3ccccn3)nc2c1	-12.1%	-2.4%	u	4.8%	0.4	6.6%
Cc1ccc(C(O)(C(=O)NNc2ccccn2)c2ccc(C)cc2)cc1	-3.9%	-10.9%	5.01µM*	-6.0%	-8.3	6.3%
Cc1ccc(-n2nc(C)c3c2OC(N)=C(C#N)C3c2ccoc2)cc1 (stereo unspecified)	-24.1%	-3.8%	22.4µM*	-3.5%	9.5	4.4%
COC1=C/C(=C/c2c(N)n3c(nc2=O)sc2cc(S(C)(=O)=O)ccc23)C=CC1=O	-15.2%	x	1.7%	-1.8%	-13.5	-6.1%
CCCCCCCN	4.1%	x	x	1.9%	x	-0.9%
C/C(=N\N1CCN(C2c3ccccc3-c3ccccc32)CC1)c1ccncc1	1.0%	u	28.2µM*	4.8%	3.2	-12.1%
Nc1c(Cl)cc(Cl)cc1Cl	-2.2%	x	x	10.8%	x	4.5%
SMILES	N370S GC	GAA inhib	GAA glycogen	aGlu spleen mod	GLA inh pH 4.5	GLA spleen mod
Cc1cccnc1Nc1nc(-c2ccc(O)c(O)c2)cs1	-13.8%	u	7.08µM*	-1.0%	0.0	0.2%
CC#CC(=O)Nc1cc2c(Nc3ccc(F)c(Cl)c3)ncnc2cn1	3.1%	x	x	-2.8%	x	9.9%
COc1ccc(OC)c(C2=Nn3c(nnc3-c3ccc(OC)c(OC)c3)SC2)c1	0.5%	x	x	-19.9%	x	-3.8%
Cc1cc(C)cc(N2C(N)=NC(N)=NC2c2ccccc2F)c1 (stereo unspecified)	15.8µM*	x	-12.1%	x	x	x
CCC(=Nc1ccccc1O)C1=C(O)CC(c2ccccc2)CC1=O (stereo unspecified)	-21.1%	x	12.6µM*	-4.0%	1.3	-3.3%
CN(C)C=O	0.4%	x	x	3.2%	x	11.8%
Cc1cc(C)cc(N2C(N)=NC(N)=NC2c2cccc(Cl)c2)c1 (stereo unspecified)	-24.6%	x	-13.3%	x	x	x
COCCCNC(=S)Nc1ccc(C)cc1	2.6%	x	-0.4%	4.6%	-10.1	10.3%
O=C(NCCCCc1ccccc1)C12CN(Cc3ccccc3)CC1C(c1ccc([N+](=O)[O-])cc1)=NO2 (stereo unspecified)	10µM*	u	-0.8%	-4.3%	-18.8	-7.7%
O=P1(O)Oc2c(c(-c3ccccc3)cc3ccc4ccccc4c23)-c2c(-c3ccccc3)cc3ccc4ccccc4c3c2O1	15.0%	x	x	4.4%	-11.9	7.0%
CC(=O)C1=C(c2ccccc2)NC(=S)NC1c1ccc(O)c(O)c1 (stereo unspecified)	-7.8%	4.3%	3.16µM*	-0.9%	-5.5	-1.1%
COc1cc(/C=N/N=C2/C(=O)Nc3ccccc32)ccc1O	-0.6%	u	-1.3%	-4.9%	1.9	-14.7%
COc1ccc(N(CC(=O)Nc2cc(C)ccc2C)S(=O)(=O)c2c(C)[nH]c(=O)[nH]c2=O)cc1	u	x	-13.6%[76.3 µM]	x	x	x
COc1cccc(OCC(=O)NNC(=S)Nc2ccc(Cl)cc2Cl)c1	3.9%	8.4%	56.2µM*	7.8%	-0.6	12.1%

Assay outcomes: PubChem, National Center for Advancing Translational Sciences (NCATS)
